Among the targets are LSG1; LTA4H; MAN1C1; MCM6; MEPCE; MMADHC; MOBKL1B; MPG; MRC1L1; MRS2; MRPS24; MTDH; MST4; MTX3; MYBL1; MUSTN1; MUTED.
Common to all, as to assay: pooled miR-30 sensor sort-seq; sequence = guide strand
Common to all, as to settings: shRNA
Note: reference of the scale not given here.

In the case of TAGCTCCTTAAAGAGCTCCAGT, the sensor-assay potency score (higher = more potent) with LSG1 was -1.06. For TTCATGTGCAATGACATTGGAG, the sensor-assay potency score (higher = more potent) with LTA4H is -0.277. For the sequence TTGATTGAGAACATCAACCTTA, in the test with LTA4H, the sensor-assay potency score (higher = more potent) was 0.904. As for TTCGATCTTCCTGAGGACCTTG, in the test with MAN1C1, the sensor-assay potency score (higher = more potent) turned out to be 0.041. Regarding TTGATTTATTCAGTAACCGGAA, the sensor-assay potency score (higher = more potent) with MCM6 is -0.345. For TAAGAGTCTTTCTCTTGCCATA, the sensor-assay potency score (higher = more potent) with MEPCE was -1.25. On to TTCTTCACTCCAAACAGTCATA, for which the sensor-assay potency score (higher = more potent) in the test with MMADHC is -1.24. Still for that read-out and setting: under TTTCACTTGATAAAGGTTCTGC stands 0.549. Turning to TTTTGGTGCAGAACATTTGATT, in the test with MOBKL1B, the sensor-assay potency score (higher = more potent) was -0.935.

For AATATTAGTACCATCTGCCCAG, the sensor-assay potency score (higher = more potent) with MOBKL1B was 0.0511. TCTAGCTGGTCGCTGCTTCTTT registered a sensor-assay potency score (higher = more potent) with MPG of -0.646. Regarding TTGTTTTCAAACTTGAACGGGA, in the test with MRC1L1, the sensor-assay potency score (higher = more potent) came to 0.456.

In the test with MRC1L1, TTTCTCATCTCTGTGAATCTTG displayed a sensor-assay potency score (higher = more potent) of 0.274. In the case of TTCCATGCTTCTATCTGCCAGA, in the test with MRS2, the sensor-assay potency score (higher = more potent) is -0.489.

In turn, TTTGTCACAGTAAATACTGGGG showed a sensor-assay potency score (higher = more potent) in the test with MRS2 of 0.152.

As to TGTGATACTCATTACATGCTGA, the sensor-assay potency score (higher = more potent) with MRS2 turned out to be 0.129.

Regarding TAAAACCAGCTGGTCAGCCAGG, the sensor-assay potency score (higher = more potent) in the test with MRPS24 is -1.47.

TTCTTCTGTTCCTCGCTCCGGA came in with a sensor-assay potency score (higher = more potent) with MTDH of -0.0167. Sequence TTCACTGTAGCCCACGAGGAAG displayed a sensor-assay potency score (higher = more potent) in the test with MRPS24 of -1.08. Sequence TTTAATAGCAACGACTTGCTGG displayed a sensor-assay potency score (higher = more potent) with MST4 of 0.885. For TTACACTTTGAGGTGTTCGAAC, the sensor-assay potency score (higher = more potent) with MTDH is -0.892. Take TACCCCACATGAACTTGCGAAG: the sensor-assay potency score (higher = more potent) in the test with MRPS24 was -1.43. On to TATTTTGTTACATATGAGCTGT, for which the sensor-assay potency score (higher = more potent) with MST4 was -0.0518. In turn, TAGTTGAATCCAATGAACCAGA yielded a sensor-assay potency score (higher = more potent) with MTDH of -0.602. In the test with MST4, TAAACTGTAATTGTGTTTCAGT yielded a sensor-assay potency score (higher = more potent) of 0.0353. Still for that read-out and setting: the same measure for TTATCATAGACAAACAACTCAG: -0.749. TTGGAGGTGGAGTCGCACAGGA returned a sensor-assay potency score (higher = more potent) with MRPS24 of -0.602. In the test with MRS2, TTGATACACAGAGCTCTTCTAG registered a sensor-assay potency score (higher = more potent) of -0.709.

Turning to TTGCTTACTAATCTGTAGGCAA, the sensor-assay potency score (higher = more potent) in the test with MTDH was -0.352. In the test with MRS2, TAAACCGGTGCACTTCACCTGC had a sensor-assay potency score (higher = more potent) of -0.316.

The sequence TAATATCAGAAGACACTCTGGA came in with a sensor-assay potency score (higher = more potent) in the test with MRS2 of 0.725. Consider TATAGGACAATTTATTACCATG, for which the sensor-assay potency score (higher = more potent) with MST4 is -1.23. As to TAAAAGTAGGACAGCAAAGTTT, in the test with MRPS24, the sensor-assay potency score (higher = more potent) is -1.12. Still for that read-out and setting: the same measure for TGTGCAGCGACAGCCAGCCTTT: -0.931. Regarding TAGTTTAATAGCTTCTTCCAAA, in the test with MST4, the sensor-assay potency score (higher = more potent) is -1.19. With TTAATATCTGTTTCTAACTCTG, in the test with MRS2, the sensor-assay potency score (higher = more potent) was 0.197. In turn, TTCAACATTACCAAACACCTAT registered a sensor-assay potency score (higher = more potent) in the test with MST4 of -0.0444.

Sequence TTTGTAAAAGTAGGACAGCAAA registered a sensor-assay potency score (higher = more potent) with MRPS24 of -1.45. On the same count and under the same terms, the same measure for TAGGTCACCGGCTTGTCCCCCT: 0.167. Turning to TAGCAACTCTTCCTCATCCAAG, in the test with MRS2, the sensor-assay potency score (higher = more potent) was -1. In the test with MST4, TTTGTGAACAGTTCTTCTGGAT registered a sensor-assay potency score (higher = more potent) of 0.425. Take TAATATCTGTTTCTAACTCTGA: the sensor-assay potency score (higher = more potent) with MRS2 was -0.212. For the sequence TAGGACAGCAAAGTTTCACTGT, the sensor-assay potency score (higher = more potent) with MRPS24 was 0.628. In the test with MRPS24, AAGGAAAACATCCTCCACCGTT gave a sensor-assay potency score (higher = more potent) of -0.646. TACACAGAGCTCTTCTAGCAAC had a sensor-assay potency score (higher = more potent) with MRS2 of -1.3. On to TGAATCATCAATCAGCACCCTA, for which the sensor-assay potency score (higher = more potent) with MRS2 was -0.284. For the sequence TTGCTTTAAATTTCTAACCATG, the sensor-assay potency score (higher = more potent) with MST4 was -1.11. Same read-out and setting: the same measure for TAAAATTGCCTCTTCTACCTAA: 0.733. With TTTATCATCATCTGAGACCTTT, the sensor-assay potency score (higher = more potent) with MTDH is -0.0741. In turn, TTGTGTGGAGACAACTGCCTCA returned a sensor-assay potency score (higher = more potent) in the test with MRPS24 of -0.151. TAATATTTGACAATTACTCAGA: the sensor-assay potency score (higher = more potent) with MST4 was -0.142. For the sequence TATCATAGACAAACAACTCAGG, the sensor-assay potency score (higher = more potent) in the test with MST4 is -0.251. TACTTGTGTGGAGACAACTGCC registered a sensor-assay potency score (higher = more potent) with MRPS24 of -0.594. In the test with MTX3, ATAATCAGCATTATATTTCTGT gave a sensor-assay potency score (higher = more potent) of 0.674. In the test with MYBL1, TAAAGGAACAGCTTCACTGTTG had a sensor-assay potency score (higher = more potent) of -0.055. Sequence AGCTTGCTCACACTCTCGCATG gave a sensor-assay potency score (higher = more potent) with MUSTN1 of -2.04.

Regarding TTGCTCACACTCTCGCATGACC, in the test with MUSTN1, the sensor-assay potency score (higher = more potent) is -1.08. Sequence TCTTGGTCAGGTTTCCTCGGGC yielded a sensor-assay potency score (higher = more potent) with MUSTN1 of 0.0366.

As to TTTTCTGTGCTCTTCATCCACT, the sensor-assay potency score (higher = more potent) in the test with MUTED is -0.826. Turning to TTATCTTATAAAGCTTACCCAC, the sensor-assay potency score (higher = more potent) with MUTED is -1.06.

The record behind these values is the OligoGym collection.
